High-throughput results from PubChem.
D3 ag = D3 dopamine receptor (human) agonism; max activation, %; D3R DiscoveRx beta-arrestin cells, luminescence, 90 min; 410,000 compounds, 0.58% hits; AID 652048; in the data active = max activation above about 30%; also: 0% is about no effect
Target sequence (P35462 whole entry, looked up): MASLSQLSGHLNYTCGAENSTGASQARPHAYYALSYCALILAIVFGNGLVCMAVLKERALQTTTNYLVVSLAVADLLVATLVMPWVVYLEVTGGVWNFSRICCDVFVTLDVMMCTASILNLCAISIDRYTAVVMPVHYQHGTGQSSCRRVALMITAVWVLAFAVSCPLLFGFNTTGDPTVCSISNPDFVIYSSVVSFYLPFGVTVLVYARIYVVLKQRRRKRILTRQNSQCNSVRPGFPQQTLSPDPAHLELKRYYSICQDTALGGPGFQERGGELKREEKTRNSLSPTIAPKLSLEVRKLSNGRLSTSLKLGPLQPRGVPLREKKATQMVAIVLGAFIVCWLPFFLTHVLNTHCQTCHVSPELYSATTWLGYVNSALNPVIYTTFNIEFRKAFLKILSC
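Agonist mode: compounds and dopamine controls were applied to plated cells for 90 min at 37 degrees C after an overnight attachment at 1500 cells/well. Luminescent read-out followed 30 - 60 minutes at room temperature with DiscoveRx detection reagent.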
D3 antag = D3 dopamine receptor (human) antagonism; P35462; D3R cells, DiscoveRx beta-arrestin luminescence, antagonist mode; stronger effect = lower value; max response, negative = inhibition, %; 360,000 compounds, 2.5% hits; in the data active = max response below about -50%; inconclusive = no clear call, values can overlap the other calls; also: % is scaled to controls: 0 for no effect and ±100 for the full control effect
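Cells plated overnight at 1500 cells/well, then exposed to library compounds with dopamine controls for 90 minutes at 37 degrees C. DiscoveRx reagent added for 30–60 minutes at room temperature; luminescence read, quantitative HTS format.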
Chronic BCR inh = inhibitors of chronic active B-cell receptor signaling | Potency, µM (highest dose often 46.1 µM), for inactives: at the highest dose activity change, negative = inhibition, most hits filed as inhibitors | ABC-DLBCL IkBa-CBG/CBR reporter, luminescence ratio, 4 h | 340,000 compounds, 0.05% hits; active = well fitted inhibition curve with a large enough effect in the signal ratio, with a control signal flat, not every such curve was filed as active; inconclusive = small, poorly fitted or top-dose-only effect, or effect the other way, or a change in a side signal; the % refers to the signal ratio;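 also: potency is read from the fitted curve at half-maximal effect; plate controls were basal doxycycline-induced cells for no effect and cells given 10 µM MG132 for full effect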
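TMD8 human ABC-DLBCL cells with doxycycline-inducible IκBα–green luciferase fusion and unfused red luciferase, in 0.5% FBS medium; compounds up to 46 uM, 4 h at 37C. Green/red luminescence ratio, filter-overlap corrected, fitted to concentration-response curves.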
D1 antag = human D1 dopamine receptor antagonism; activity change, negative = inhibition, % at 10 µM; 360,000 compounds, 3.2% hits; P21728; HEK293 TREx D1 cells, calcium flux, dopamine EC80; stronger effect = lower value; in the data active = activity change below about -30%; also: % is scaled to controls: 0 for no effect and ±100 for the full control effect
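Kinetic fluorescence of a calcium dye serves as the read-out. D1-expressing Hek293 Trex cells, induced overnight at 30 C, are exposed to compound for 180 s before an EC80 dopamine addition, then read 180 s further.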
D1 PAM = potentiators of human D1 dopamine receptor | P21728 | HEK293 TREx D1 cells, calcium flux, dopamine EC20 potentiation | potentiation, % at 10 µM | 360,000 compounds, 0.036% hits; in the data active = potentiation above about 30%; also: 0% is about no effect
D1 agonist = agonists of human D1 dopamine receptor | activation, % at 2 µM | HEK293 T-REx D1 cells, calcium flux, agonist mode | AID 504660 | 360,000 compounds, 1% hits; in the data active = activation above about 30%; also: 0% is about no effect
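Inducible HEK293 T-REx D1 cells, force-coupled to calcium signalling, were plated at 4000 cells/well with tetracycline and held overnight at 30 C. After no-wash calcium dye loading, compound-evoked calcium rise over 180 s flagged agonists.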
The depositor's hits bear a star; u = inconclusive; x = no result shown. A selection: hits, their analogues and other compounds. The true share with any hit is near 6%.

SMILES	D3 ag	D3 antag	Chronic BCR inh	D1 antag	D1 PAM	D1 agonist
CCCOc1ccc(F)cc1-c1cc(C(=O)NCc2ccccc2)[nH]n1	-18.6	-99.2*	x	x	x	x
CCCCCCCCCC(=O)N1c2ccccc2NC(=O)C1CC(=O)Nc1ccc(C(=O)O)cc1 (configuration not stated)	14.3	-0.4	-4.2%	14.5	-5.1	39.4*
Cc1ccc(C)c(N2CCN(CC3CCCCC3)CC2)c1	-14.1	-56.6*	0.4%	17.5	1.1	5.5
O=C(C[n+]1cccc(CNC(=O)c2ccc(OC(F)F)cc2)c1)Nc1cc(C(F)(F)F)ccc1Cl	-24.0	-63.9*	2.6%	-22.7	-10.6	-0.3
CCOC(=O)c1cnc2ccc(OC(F)(F)F)cc2c1Nc1ccccc1C(=O)O	30.7*	x	x	0.3	-4.3	-1.0
C/C=C(/C)C(=O)O[C@@H]1c2c(ccc3ccc(=O)oc23)OC(C)(C)[C@@H]1OC(=O)/C(C)=C\C	47.1*	3.2	u	-16.7	-2.8	2.2
CC(C)OC(=O)CSc1nnc(-c2cnccn2)n1C	4.2	11.6	u	-34.8*	-1.9	1.4
Cc1cccc(C2c3[nH]c4ccccc4c3CCN2C(=O)c2ccc(=O)[nH]c2)n1 (configuration not stated)	-0.6	10.4	u	4.2	0.1	2.5
COc1ccc(N2CCN(S(=O)(=O)c3ccc4c(c3)CC(C)N4C(C)=O)CC2)cc1 (configuration not stated)	8.0	x	x	-0.3	-0.5	3.7
O=C(CCN1C(=O)/C(=C\c2cccs2)SC1=S)Nc1ccc(C(=O)O)cc1	2.4	-10.5	6.1%	-6.7	-1.1	3.0
O=C(CSc1nc(O)c(C(c2ccccc2)c2ccccc2)c(=O)[nH]1)N1CCOCC1	-17.7	-62.3*	2.6%	-13.3	-5.0	1.6
CC[C@@]12C(=O)N(c3cccc(C)c3)C(=O)N1[C@H](c1ccc(OC)cc1)[C@@H]1C(=O)N(C(C)(C)C)C(=O)[C@@H]12	3.8	16.2	1.7%	3.9	3.1	2.4
CC(=O)Oc1ccc(N2C(=O)c3cccc4c([N+](=O)[O-])ccc(c34)C2=O)cc1	-13.5	-99.9*	2.0%	-41.4*	-7.5	2.1
COc1ccc(-c2ccccc2)cc1NC(=O)[C@@H]1O[C@H](CO)[C@@H](O)[C@H]1O	-1.1	-4.9	x	x	x	x
O=C(/C=C\c1ccccc1)NCC(=O)N/N=C/c1ccc(O)cc1O	-3.2	-1.9	u	5.9	-1.9	1.6
CCN(CC)S(=O)(=O)c1cccc(NC(=O)COC(=O)c2cc(C)oc2C)c1	3.3	24.1	u	-22.2	-3.0	5.0
COc1ccc(CN2C(=O)C(CC(=O)NC3CCCC3)CC(C(=O)N(C(C)C)C(C)C)=C2C)cc1 (configuration not stated)	-8.7	-23.5	x	x	x	x
O=C(OCC(=O)N1CCCC1)c1ccc(S(=O)(=O)N2CCOCC2)cc1	-0.6	-9.6	2.5%	9.9	-0.3	4.0
O=C(COc1ccccc1Cl)Nc1nc(-c2ccc(F)cc2)ns1	2.7	x	x	-7.6	-1.4	9.8
Cc1c(CCNC(=O)c2c(F)cccc2F)sc2nc(-c3ccc(F)cc3)nn12	-4.6	x	-1.8%	x	-2.5	9.6
COc1cccc(CN2CCN(CCCc3ccccc3)C(CCO)C2)c1OC (configuration not stated)	-20.7	-20.1	-8.7%	0.2	-2.8	0.1
COc1ccc(OC)c(CCNC(=O)c2c(C)oc3ncn(CC(C)C)c(=O)c23)c1	-3.9	x	x	-11.6	-3.1	2.3
CC(=O)Nc1cccc(-c2cn3ccccc3n2)c1	1.2	-16.8	2.1%	2.3	12.3	0.7
C/C=C\C=C/C(=O)Nc1cccc(C2=NOC3(C2)C[C@@H](C(N)=O)N(C(=O)CCCCC)C3)c1 (some centres not stated)	10.9	46.2	-14.4%	2.8	-0.2	1.1
COc1ccc(NC(=O)CSC2=Nc3ccccc3C3=NC(CCC(=O)NCc4cccs4)C(=O)N23)cc1 (configuration not stated)	1.5	x	-4.3%	-2.5	-2.7	0.7
O=C(Nc1nc(-c2cc3ccccc3oc2=O)cs1)c1ccco1	-0.4	18.0	10.0%	-63.7*	-8.0	-0.5
CC(C)c1ccccc1Oc1c(C(F)(F)F)oc2c(CN3CCN(C)CC3)c(O)ccc2c1=O	-21.6	x	x	-32.7*	-0.8	13.1
COc1cc2c(cc1OC)C(COc1ccc(C(C)C)cc1)NCC2 (configuration not stated)	-11.8	-9.6	-28.8%	-26.8	-3.6	40.5*
CC(C(=O)NCc1ccccc1)n1ccc2cc(S(=O)(=O)N3CCCC3)ccc21 (configuration not stated)	8.3	x	x	-14.5	-1.8	5.3
CC(C)Oc1ccc(C(=O)CCN2CCCCC2)cc1	-4.8	-77.9*	-15.1%	-3.9	0.1	3.0
